# Assay results from PubChem BioAssay AID2061305 (National Center for Advancing Translational Sciences (NCATS), 2025).
# Records with an inconclusive call do not appear. Active and inactive are the calls of the source. Calls come from the whole dose curve; as a rule, active = well fitted inhibition curve with a large enough effect; inconclusive = small, poorly fitted or top-dose-only effect; inactive = flat fitted curve, though single readings scatter. Where a SMILES comes first, the peptide text is derived from it. [ ]: non-standard residue; d: D form. The star is where a group is joined. Dolaproine = CO[C@@H]([C@@H]1CCCN1)[C@@H](C)C(=O)O; Dil = CC[C@H](C)[C@H](NC)[C@@H](CC(=O)O)OC; NMe2Val = CC(C)[C@@H](C(=O)*)N(C)C; X1 = C[C@@H](N*)[C@@H](O)c1ccccc1; NMeV = CN[C@H](C(=O)O)C(C)C
# Experiment: Identification of antibody-drug conjugate (ADC) payloads which are substrates of ATP-binding cassette drug efflux transporters: ABCB1-HeLa-KB-3-1 cell line
# Conditions: KB-3-1 (HeLa derivative) viability, CellTiter-Glo, 48 h
# Text: Antibody-drug conjugates (ADCs) feature an antibody recognizing a specific protein joined to a potent toxic payload. Numerous antibody-drug conjugates have received FDA approval; however, clinical resistance arises. Resistance mechanisms include decreased expression or mutation of the antibody target, impaired payload release, or increased expression of ATP-binding cassette (ABC) efflux transporters associated with multidrug resistance. We therefore sought to characterize the interaction of ABC multidrug transporters with ADC payloads. We performed a high-throughput screen with 27 common ADC payloads using cells lines expressing ABC transporters P-glycoprotein (P-gp, encoded by ABCB1) or ABCG2 (encoded by ABCG2). Confirmatory assays were also performed using cells transfected to express P-gp, ABCG2, or MRP1 (encoded by ABCC1). Several commonly used ADC payloads were substrates of P-gp, including calicheamicin gamma1, monomethyl auristatin E, DM1, and DM4. All the pyrrolobenzodiazepines tested - SJG136, SGD-1882, SG2057, and SG3199 - were substrates of P-gp, ABCG2, and MRP1. […] These findings highlight the risk of transporter-mediated resistance with certain ADC payloads and underscore the importance of selecting payloads that evade ABC transporter recognition in future ADC development.
# HEK-293 cells were transfected with empty vector (pcDNA) or vector containing the human ABCB1 (MDR-19), ABCG2 (R-5), or ABCC1 gene (MRP1) and were maintained in EMEM with 2 mg/mL G418 added to maintain transporter expression. The HeLa derivative KB-3-1 and the P-gp overexpressing KB-8-5-11 subline were maintained in DMEM; KB-8-5-11 additionally received 100 ng/mL colchicine. H460 parental cells were obtained from the Division of Cancer Treatment and Diagnosis Tumor Repository, National Cancer Institute at Frederick, MD and were cultured in RPMI. The ABCG2 expressing subline H460 MX20 was generated by selecting H460 cells in 20 nM mitoxantrone. Media in all cases was supplemented with 10% FBS and 1% penicillin-streptomycin. We explored 27 common ADC payloads, in two orthogonal, paired cell line sets-a drug selected and transfected set for each transporter--to identify substrates of the ABC transporters P-gp and ABCG2. Compounds were sourced from Levena Biopharma (San Diego, CA), Selleck Chem (Houston, TX), ChemieTek (Indianapolis, IN), or Microsource Discovery Systems (Gaylordsville, CT). Screening was performed as previously described. Briefly, cells were plated at a density of 500 cells/well in 1536 well plates with compounds added using a 1536-head pin tool (Kalypsys, San Diego CA). Cells were incubated with cytotoxic drugs and processed with CellTiter Glo reagent (Promega, Madison, WI) to determine viability after 48 hours. P-gp substrates were identified by comparing compound activity between paired sets of low-expressing (sensitive) and over-expressing (resistant) cell lines.
row,SMILES,Potency
1,COc1cccc2c1C(=O)c1c(O)c3c(c(O)c1C2=O)C[C@@](O)(C(=O)CO)CC3OC1CC(N2CCOC(OC)C2)C(O)C(C)O1 (stereo not given in full),11.8 nM (active)
2,CC[C@H](C)[C@@H]1NC(=O)CNC(=O)[C@H]2Cc3c([nH]c4cc(O)ccc34)S(=O)C[C@H](NC(=O)CNC1=O)C(=O)N[C@@H](CC(N)=O)C(=O)N1C[C@H](O)C[C@H]1C(=O)N[C@@H]([C@@H](C)[C@@H](O)CO)C(=O)N2 (stereo not given in full),5290 nM (active)
3,COc1cc2cc(C(=O)N3C[C@@H](CCl)c4c3cc(O)c3ccccc43)[nH]c2c(OC)c1OC,1.3 nM (active)
4,CC[C@H](C)[C@@H]([C@@H](CC(=O)N1CCC[C@H]1[C@H](OC)[C@@H](C)C(=O)N[C@@H](Cc1ccccc1)C(=O)O)OC)N(C)C(=O)[C@@H](NC(=O)[C@H](C(C)C)N(C)C)C(C)C (NMe2Val-V[Dil][Dolaproine]F-OH),33.4 nM (active)
5,COc1cc2cc(c1Cl)N(C)C(=O)C[C@H](OC(=O)[C@H](C)N(C)C(=O)CCC(C)(C)S)[C@]1(C)OC1[C@H](C)C1C[C@@](O)(NC(=O)O1)[C@H](OC)/C=C/C=C(\C)C2 (stereo not given in full),0.5 nM (active)
6,CC[C@@]1(O)C(=O)OCc2c1cc1n(c2=O)Cc2cc3ccccc3nc2-1,334 nM (active)
7,CC[C@H](C)[C@H](NC(=O)[C@H]1CCCCN1C)C(=O)N(C)[C@H](C[C@@H](OC(C)=O)c1nc(C(=O)N[C@@H](Cc2ccccc2)C[C@H](C)C(=O)O)cs1)C(C)C,0.3 nM (active)
8,CC[C@H](C)[C@@H]([C@@H](CC(=O)N1CCC[C@H]1[C@H](OC)[C@@H](C)C(=O)N[C@H](C)[C@@H](O)c1ccccc1)OC)N(C)C(=O)[C@@H](NC(=O)[C@@H](NC)C(C)C)C(C)C (H-[NMeV]V[Dil][Dolaproine]-X1),0.3 nM (active)
9,CC[C@H](C)[C@@H]([C@@H](CC(=O)N1CCC[C@H]1[C@H](OC)[C@@H](C)C(=O)N[C@H](C)[C@@H](O)c1ccccc1)OC)N(C)C(=O)[C@@H](NC(=O)[C@H](C(C)C)N(C)C)C(C)C,0.2 nM (active)
10,CC[C@H](C)[C@H](NC(=O)[C@H]1CCCCN1C)C(=O)N(C)[C@H](C[C@@H](OC(C)=O)c1nc(C(=O)O)cs1)C(C)C,472 nM (active)
